# An excerpt weighted towards active compounds, which were near 4.7% of everything screened.
# TIM10 inh = inhibits growth of TIM10 yeast strain; S. cerevisiae TIM10 strain growth, BacTiter-Glo luminescence, 24 h; inhibition, % at 10 µM; 1.4% of 330,000 active; AID 463195;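 active = inhibition of 40% or more at the single tested concentration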;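 note: wild-type TIM10 isogenic control strain grown at permissive 25 °C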
# tim10-1 inh = inhibits growth of tim10-1 mutant yeast; S. cerevisiae tim10-1 ts strain growth, BacTiter-Glo, 24 h; 2.2% of 330,000 active; inhibition, % at 20 µM;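 active = inhibition of at least 40%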;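 note: mutant grown at 25 °C; 0% = DMSO wells with yeast and 100% = wells holding no yeast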
# SKKanGAS inh = SKKanGAS growth inhibition. S. pyogenes SKKanGAS, kanamycin growth, BacTiter-Glo, 6 h. inhibition, % at 7.5 µM. 1.3% of 300,000 active. AID 1662;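 active = mean replicate score, as percent of positive control median, at least 50; inconclusive = mean below 50 but one replicate at or above 50; inactive = mean and every replicate below 50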;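 note: strain carries kanamycin resistance gene driven by streptokinase promoter and grows in 40 µg/ml kanamycin; loss of luminescence reflects streptokinase promoter inhibition or plain growth inhibition; 0% = median of DMSO wells and 100% = positive control at its reference dose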
# EBI2 antag = EBI2 (human) antagonism; P32249; EBI2 beta-arrestin recruitment, luminescence, 7a,25-OHC stimulated; inhibition, % at 5 µM; 0.81% of 360,000 active; AID 651636; in the data active = inhibition above about 38%;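 note: enzyme fragment complementation signal reports receptor beta-arrestin coupling in cells; 0% = agonist plus DMSO wells and 100% = wells without agonist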
# Target sequence (P32249 whole entry, looked up, the tested form may be a part): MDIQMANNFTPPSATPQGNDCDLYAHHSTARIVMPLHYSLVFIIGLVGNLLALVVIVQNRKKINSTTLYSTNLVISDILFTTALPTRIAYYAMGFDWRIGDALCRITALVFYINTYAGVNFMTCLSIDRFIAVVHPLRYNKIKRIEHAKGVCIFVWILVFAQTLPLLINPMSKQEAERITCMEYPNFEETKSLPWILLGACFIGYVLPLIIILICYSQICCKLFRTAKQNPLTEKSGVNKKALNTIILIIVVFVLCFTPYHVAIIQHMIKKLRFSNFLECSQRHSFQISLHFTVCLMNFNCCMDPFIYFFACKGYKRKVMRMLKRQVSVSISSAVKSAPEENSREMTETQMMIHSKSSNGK
# PfHsp90 set2 = growth inhibition of yeast expressing Plasmodium Hsp90. AID 504621. 0.32% of 310,000 active. inhibition, % at 9.4 µM. S. cerevisiae expressing PfHsp90, BacTiter-Glo ATP, 48 h; yeast lacking PDR1 and PDR3 efflux regulators;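 active = every replicate shows inhibition above about 80%, whatever the replicate mean, limit read from the data; inconclusive = mean inhibition reaches the set limit but some replicate falls short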;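 note: 0% = DMSO neutral controls and 100% = 20 µM radicicol positive controls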
# tim23-1 inh = tim23-1 yeast growth inhibition | 1.3% of 330,000 active | AID 463212 | inhibition, % at 20 µM | S. cerevisiae tim23-1 growth, BacTiter-Glo luminescence, 24 h;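 active = growth inhibition of the mutant yeast at or above 50%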;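 note: temperature-sensitive mutant grown at 25 °C; plate controls were DMSO-treated mutant yeast for no effect and medium wells lacking yeast for full effect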
# tim10-1 conf = tim10-1 yeast growth inhibition, confirmed | 56% of 7,400 active | S. cerevisiae tim10-1 ts strain growth, BacTiter-Glo, 24 h | shares compounds with tim10-1 inh | inhibition, % at 20 µM;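 active = inhibition of yeast growth at or above a set limit in either of two repeat tests at 20 µM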;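 note: tim10-1 mutant grown at permissive 25 °C to find synthetic lethal compounds; 0% = DMSO yeast wells and 100% = medium wells without yeast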
# TIM10 conf = confirmation of TIM10 yeast growth inhibitors. AID 463215. 63% of 4,600 active. shares compounds with TIM10 inh. S. cerevisiae tim10 strain growth, BacTiter-Glo luminescence, 24 h. inhibition, % at 10 µM;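 active = inhibition of yeast growth at or above a set limit in either of two replicates at 10 µM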;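 note: this counterscreen used the strain with wild-type TIM10; 0% = yeast with DMSO and 100% = medium wells lacking yeast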
# An asterisk follows results filed as active; ? = inconclusive; nt = no result given.
SMILES,TIM10 inh,tim10-1 inh,SKKanGAS inh,EBI2 antag,PfHsp90 set2,tim23-1 inh,tim10-1 conf,TIM10 conf
Cc1cccc(N2CCN(C(=O)c3[nH]c(C(F)(F)F)nc3-c3ccccc3)CC2)c1C,nt,nt,nt,-8,nt,nt,nt,nt
Oc1ccc(Cl)cc1-c1cc(-c2ccccc2Cl)[nH]n1,41*,49*,3,23,4,37,36*,37*
O=C(Nc1ccc(F)c(Cl)c1)C1Cc2c(-c3ccc4c(c3)OCO4)ccnc2O1 (centres undefined),nt,nt,nt,-13,nt,nt,nt,nt
Cc1nn(C)c(C(=O)Nc2ccc(S(=O)(=O)NC34CC5CC(CC(C5)C3)C4)cc2)c1Br,58*,54*,53*,23,?,41,45*,21
O=S(=O)(c1ccc(-c2nc3ccccc3s2)cc1)N1CCCC1,9,3,-2,-8,-12,1,nt,nt
O=C(c1ccc([N+](=O)[O-])s1)N1CCCc2ccccc21,40*,54*,1,-16,7,-17,49*,51*
Cc1cc2c3c(c1)C1(SCC(=O)N1c1ccc(F)cc1)C(=O)N3C(C)(C)CC2C (centres undefined),42*,48*,6,11,7,45,40*,41*
CCOC(=O)N1CCN(C(=O)c2ccc(Cl)nc2)CC1,-8,9,-8,13,-3,-5,nt,nt
Cc1nc(C(F)(F)F)ccc1C(=O)N1CCC1(C)C(=O)NCc1ccc(Cl)cc1 (centres undefined),nt,nt,nt,-12,nt,nt,nt,nt
CCC(=O)N(Cc1ccco1)c1nc(C(=O)Nc2ccc(Cl)cc2)c(C)s1,44*,46*,-3,32,5,35,35*,38*
COC(=O)C(Cc1ccc(OC(=O)c2ccc(C)cc2)cc1)N1Cc2ccccc2C1=O (centres undefined),12,25,9,-2,nt,13,nt,nt
CN1c2ccccc2Oc2nnc(N3CCN(Cc4ccccc4)CC3)cc21,75*,41*,6,-31,-2,47,54*,44*
Cn1nc(SCc2ccccc2)c(=O)[nH]c1=O,nt,nt,nt,-2,nt,nt,nt,nt
CCOC(=O)c1cccc(NC(=O)Nc2cc(OC)ccc2OC)c1,40*,41*,0,8,-65,39,28,28
Cc1ccc(N2C(=O)CC(Sc3nc4ccccc4o3)C2=O)cc1Cl (centres undefined),50*,59*,2,-2,nt,35,43*,34*
Cc1cc2ccccn2c1C(=O)c1ccc([N+](=O)[O-])o1,77*,46*,9,-2,nt,0,30,91*
N/C(=N\OC(=O)c1ccc2c(c1)OCO2)c1cccc([N+](=O)[O-])c1,44*,48*,2,-12,-19,23,33*,26
CCCCC[C@@H]1C=C(C(=O)O)[C@H](c2ccc(OC)c(OC)c2)N1S(=O)(=O)c1ccc(C)cc1,97*,6,nt,0,-4,-9,nt,11
COc1ccc(NC(=O)c2ccc(S(=O)(=O)N3CCCCC3)cc2)cc1OC,16,7,nt,-2,2,14,nt,nt
C=CCn1c(SCC(=O)N(C)C)nc2sc3c(c2c1=O)CCC3,-1,16,-2,-11,-17,11,nt,nt
Cc1cccn2c(=O)c(C=O)c(N3CCCCC3)nc12,-4,21,-2,-4,7,35,nt,nt
CN1CCN(c2ccccc2NC(=O)c2ccc(-c3ccc(Cl)cc3Cl)o2)CC1,46*,56*,8,35,6,4,55*,48*
Cc1nn(C)c(C)c1NC(=O)Nc1ccc(Cl)c(Cl)c1,40*,60*,10,-1,7,37,58*,25
O=C(Nc1ccc(F)cc1F)c1cccc(S(=O)(=O)N2CCCCC2)c1,12,46*,nt,9,nt,41,22,nt
CCN1CCN(c2cc(N3CCc4ccccc4C3)c(F)cc2[N+](=O)[O-])CC1,41*,41*,4,1,12,32,32*,4
SMILES,TIM10 inh,tim10-1 inh,SKKanGAS inh,EBI2 antag,PfHsp90 set2,tim23-1 inh,tim10-1 conf,TIM10 conf
O=C(O)c1c(Cl)c(Cl)c(Cl)c(Cl)c1C(=O)OCC1CCCO1 (centres undefined),nt,nt,nt,-14,nt,nt,nt,nt
FC(F)Sc1ccc(NC(=S)NCC2CCCCC2)cc1,69*,71*,25,13,-1,48,60*,60*
O=c1[nH]nnc2cc(Cl)ccc12,nt,nt,nt,-1,22,nt,nt,nt
Cc1cc(C(=O)COc2ccc(F)cc2Br)c(C)n1C1CC1,-12,6,nt,5,-66,16,nt,nt
O=C(COc1ccccc1F)Nc1ccc(S(=O)(=O)N2CCCC2)cc1,44*,50*,nt,-4,-15,29,30,33*
COc1ccccc1Nc1ccc(C(=O)NC2CCCCC2)cn1,8,-18,-3,10,12,24,nt,nt
O=C(c1cc(COc2ccc(F)cc2Cl)on1)N1CCC(OCc2cccnc2)CC1,52*,53*,-17,-7,-2,3,48*,52*
Cc1ccc2c(c1)/C(=C/c1ccccc1)C(=O)N2,49*,55*,-10,-32,-99,24,39*,62*
O=C(/C=C/c1cccs1)Nc1nccs1,2,0,-2,0,14,1,nt,nt
Cn1c(/C=C/c2ccc([N+](=O)[O-])o2)nc2ccccc2c1=O,77*,77*,48,7,98*,-3,58*,-20
O=S(=O)(c1cccc(-c2nc3ccccc3s2)c1)N1CCCC1,44*,48*,-6,38,19,47,34*,42*
COc1ccccc1NS(=O)(=O)c1cccc(C(=O)NCC2(N3CCCCC3)CCCCC2)c1,nt,nt,nt,5,0,nt,nt,nt
Cc1cc(OCC(O)CNC(C)c2ccccc2)ccc1C(C)C (centres undefined),14,3,2,-5,42,-8,nt,nt
O=C(Nc1ccc(N2CCN(C(=O)c3ccccc3F)CC2)cc1)c1ncn[nH]1,-6,3,-6,0,1,4,nt,nt
C(=N/Nc1nccs1)/c1cccnc1,-4,16,-11,-8,-7,17,nt,nt
CC(=O)Nc1ccc(O)c(-c2nc3ccccc3s2)c1,46*,3,-17,14,4,28,nt,-2
CCCOc1ccc(C(=O)C(CN2CCOCC2)c2ccccc2)cc1 (centres undefined),50*,46*,1,-44,13,32,46*,8
COc1ccc(NS(=O)(=O)c2c(C)cc(C)cc2C)cn1,23,12,3,-8,16,18,nt,nt

# Screening results deposited in PubChem by several laboratories.
